Test system: Salmonella enterica serovar Typhimurium 14028s
Assay: approximate change in surviving CFU after surface colonization relative to water-only control (log10 CFU/mL change); higher = more surviving bacteria (less inhibition of surface colonization)
Conditions: not stated (Biolog proprietary concentration), surface: plastic 96-well plate, 20-24 h at 25 °C

NCC(=O)N[C@@H](CCC(N)=O)C(=O)O
approximate change in surviving CFU (log10) (Biolog plate: PM3, Biolog well: H9): 0.129

NCC(=O)N[C@@H](CCC(=O)O)C(=O)O
approximate change in surviving CFU (log10) (Biolog plate: PM3, Biolog well: H10): 0.472

CSCC[C@H](N)C(=O)N[C@@H](C)C(=O)O
approximate change in surviving CFU (log10) (Biolog plate: PM3, Biolog well: H12): 0.0214

N=C(N)NCCC[C@H](N)C(=O)O [L-Arginine]
approximate change in surviving CFU (log10) (Biolog plate: PM2, Biolog well: G4): 0.966 | approximate change in surviving CFU (log10) (Biolog plate: PM3, Biolog well: A8): 0.236

C[C@@H](N)C(=O)O [D-Alanine]
approximate change in surviving CFU (log10) (Biolog plate: PM1, Biolog well: A9): 0.622 | approximate change in surviving CFU (log10) (Biolog plate: PM3, Biolog well: C3): 0.343

NCCC[C@H](N)C(=O)O [L-Ornithine]
approximate change in surviving CFU (log10) (Biolog plate: PM2, Biolog well: H1): 0.708 | approximate change in surviving CFU (log10) (Biolog plate: PM3, Biolog well: C12): 0.172

O=C1CC[C@@H](C(=O)O)N1 [L-Pyroglutamic Acid]
approximate change in surviving CFU (log10) (Biolog plate: PM2, Biolog well: H3): -0.0858 | approximate change in surviving CFU (log10) (Biolog plate: PM3, Biolog well: D3): -0.258

N[C@@H](CC(=O)O)C(=O)O [L-Aspartic Acid]
approximate change in surviving CFU (log10) (Biolog plate: PM1, Biolog well: A7): 0.644 | approximate change in surviving CFU (log10) (Biolog plate: PM3, Biolog well: A10): 0.451

OC[C@H]1O[C@@](CO)(O[C@H]2O[C@H](CO)[C@@H](O)[C@H](O)[C@H]2O)[C@@H](O[C@H]2O[C@H](CO)[C@@H](O)[C@H](O)[C@H]2O)[C@@H]1O [D-Melezitose]
approximate change in surviving CFU (log10) (Biolog plate: PM2, Biolog well: C4): 1.16

Cc1cn([C@H]2C[C@H](O)[C@@H](CO)O2)c(=O)[nH]c1=O [Thymidine]
approximate change in surviving CFU (log10) (Biolog plate: PM1, Biolog well: C12): 1.5 | approximate change in surviving CFU (log10) (Biolog plate: PM3, Biolog well: F9): -0.193

CC[C@H](C)[C@H](N)C(=O)O [L-Isoleucine]
approximate change in surviving CFU (log10) (Biolog plate: PM2, Biolog well: G9): 0.794 | approximate change in surviving CFU (log10) (Biolog plate: PM3, Biolog well: B4): -0.0429

N[C@@H](Cc1ccccc1)C(=O)O [L-Phenylalanine]
approximate change in surviving CFU (log10) (Biolog plate: PM2, Biolog well: H2): -0.322 | approximate change in surviving CFU (log10) (Biolog plate: PM3, Biolog well: B8): -0.215

N[C@@H](CO)C(=O)O [L-Serine]
approximate change in surviving CFU (log10) (Biolog plate: PM1, Biolog well: G3): 1.07 | approximate change in surviving CFU (log10) (Biolog plate: PM3, Biolog well: B10): 0.107

O=C1NC(=O)C(=O)N1 [Parabanic Acid]
approximate change in surviving CFU (log10) (Biolog plate: PM3, Biolog well: G6): -2.58e-05

CC(N)=O [Acetamide]
approximate change in surviving CFU (log10) (Biolog plate: PM2, Biolog well: G1): -0.365 | approximate change in surviving CFU (log10) (Biolog plate: PM3, Biolog well: E4): -1.76

O=c1ccn([C@@H]2O[C@H](CO)[C@@H](O)[C@H]2O)c(=O)[nH]1 [Uridine]
approximate change in surviving CFU (log10) (Biolog plate: PM1, Biolog well: D12): 1.74 | approximate change in surviving CFU (log10) (Biolog plate: PM3, Biolog well: F11): -0.236

NCC(=O)O [Glycine]
approximate change in surviving CFU (log10) (Biolog plate: PM2, Biolog well: G5): 0.494 | approximate change in surviving CFU (log10) (Biolog plate: PM3, Biolog well: B2): 0.15

N[C@@H](CCC(=O)O)C(=O)O [L-Glutamic Acid]
approximate change in surviving CFU (log10) (Biolog plate: PM1, Biolog well: B12): 1.24 | approximate change in surviving CFU (log10) (Biolog plate: PM3, Biolog well: A12): 0.279

C[C@H](N)C(=O)O [L-Alanine]
approximate change in surviving CFU (log10) (Biolog plate: PM1, Biolog well: G5): 0.987 | approximate change in surviving CFU (log10) (Biolog plate: PM3, Biolog well: A7): 0.129

NC(=O)C[C@H](N)C(=O)O [L-Asparagine]
approximate change in surviving CFU (log10) (Biolog plate: PM1, Biolog well: D1): 0.944 | approximate change in surviving CFU (log10) (Biolog plate: PM3, Biolog well: A9): 0.451

O=C(O)CO [Glycolic Acid]
approximate change in surviving CFU (log10) (Biolog plate: PM1, Biolog well: F9): 0.736 | approximate change in surviving CFU (log10) (Biolog plate: PM2, Biolog well: E9): 0.644

CC(C)C[C@H](N)C(=O)O [L-Leucine]
approximate change in surviving CFU (log10) (Biolog plate: PM2, Biolog well: G10): 0.451 | approximate change in surviving CFU (log10) (Biolog plate: PM3, Biolog well: B5): -0.236

CC(C)[C@H](N)C(=O)O [L-Valine]
approximate change in surviving CFU (log10) (Biolog plate: PM2, Biolog well: H4): 0.15 | approximate change in surviving CFU (log10) (Biolog plate: PM3, Biolog well: C2): -0.386

O=c1[nH]cnc2c1ncn2[C@@H]1O[C@H](CO)[C@@H](O)[C@H]1O [Inosine]
approximate change in surviving CFU (log10) (Biolog plate: PM1, Biolog well: F12): 1.65 | approximate change in surviving CFU (log10) (Biolog plate: PM3, Biolog well: F12): -0.365

NCCCCN [Putrescine]
approximate change in surviving CFU (log10) (Biolog plate: PM2, Biolog well: H8): 0.322 | approximate change in surviving CFU (log10) (Biolog plate: PM3, Biolog well: D11): -0.3

CSCC[C@H](N)C(=O)O [L-Methionine]
approximate change in surviving CFU (log10) (Biolog plate: PM2, Biolog well: G12): 0.365 | approximate change in surviving CFU (log10) (Biolog plate: PM3, Biolog well: B7): -0.88

N[C@@H](Cc1c[nH]cn1)C(=O)O [L-Histidine]
approximate change in surviving CFU (log10) (Biolog plate: PM2, Biolog well: G6): 1.01 | approximate change in surviving CFU (log10) (Biolog plate: PM3, Biolog well: B3): 0.279

NC(=O)CC[C@H](N)C(=O)O [L-Glutamine]
approximate change in surviving CFU (log10) (Biolog plate: PM1, Biolog well: E1): 0.322 | approximate change in surviving CFU (log10) (Biolog plate: PM3, Biolog well: B1): -0.0429

CC(=O)N[C@H]1C(O)O[C@H](CO)[C@H](O)[C@@H]1O (stereo partly drawn) [N-Acetyl-D-Galactosamine]
approximate change in surviving CFU (log10) (Biolog plate: PM2, Biolog well: B1): 0.622 | approximate change in surviving CFU (log10) (Biolog plate: PM3, Biolog well: E12): -0.129

C[C@@H](O)[C@H](N)C(=O)O [L-Threonine]
approximate change in surviving CFU (log10) (Biolog plate: PM1, Biolog well: G4): 1.03 | approximate change in surviving CFU (log10) (Biolog plate: PM3, Biolog well: B11): -0.129

NCCc1ccc(O)cc1 [Tyramine]
approximate change in surviving CFU (log10) (Biolog plate: PM1, Biolog well: H4): 0.537 | approximate change in surviving CFU (log10) (Biolog plate: PM3, Biolog well: E3): -1.37

O=C(O)[C@@H]1CCCN1 [L-Proline]
approximate change in surviving CFU (log10) (Biolog plate: PM1, Biolog well: A8): 0.107 | approximate change in surviving CFU (log10) (Biolog plate: PM3, Biolog well: B9): 0.0858

Nc1ncnc2c1ncn2[C@@H]1O[C@H](CO)[C@@H](O)[C@H]1O [Adenosine]
approximate change in surviving CFU (log10) (Biolog plate: PM1, Biolog well: E12): 0.622 | approximate change in surviving CFU (log10) (Biolog plate: PM3, Biolog well: F3): 0.751

N[C@H](CO)C(=O)O [D-Serine]
approximate change in surviving CFU (log10) (Biolog plate: PM1, Biolog well: B1): 1.14 | approximate change in surviving CFU (log10) (Biolog plate: PM3, Biolog well: C8): 0.279

NC(=O)[C@H]1O[C@@H](O)[C@H](O)[C@@H](O)[C@@H]1O [Glucuronamide]
approximate change in surviving CFU (log10) (Biolog plate: PM1, Biolog well: H7): 1.03 | approximate change in surviving CFU (log10) (Biolog plate: PM3, Biolog well: E6): 0.622

N[C@H](CC(=O)O)C(=O)O [D-Aspartic Acid]
approximate change in surviving CFU (log10) (Biolog plate: PM1, Biolog well: D2): 1.01 | approximate change in surviving CFU (log10) (Biolog plate: PM3, Biolog well: C5): 0.816

N[C@@H](CCO)C(=O)O [L-Homoserine]
approximate change in surviving CFU (log10) (Biolog plate: PM2, Biolog well: G7): 0.923 | approximate change in surviving CFU (log10) (Biolog plate: PM3, Biolog well: C11): 0.365
